The record followed here is PubChem BioAssay (Tox21).

Test [1] concerns the target Bile acid receptor (Homo sapiens) (UniProt Q96RI1). The experiment in a line: qHTS assay to identify small molecule antagonists of the farnesoid-X-receptor (FXR) signaling pathway (AID 743217; active = well fitted inhibition curve with a large enough effect in the signal ratio in the repeat runs, not every such curve was filed as active; the % refers to the signal ratio; note: potency is the fitted concentration of half-maximal effect). Summed up: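 Read-out: beta-lactamase FRET fluorescence (LiveBLAzer B/G substrate, 2 h, room temperature) in GeneBLAzer FXR-UAS-bla HEK 293T cells. Compounds were co-dosed with 50 uM chenodeoxycholic acid (final) and incubated 16 h at 37 °C.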
A general note: Quantitative high-throughput screening tests each substance at several concentrations.

Test [2] can be described thus: qHTS assay to identify small molecule agonists of the peroxisome proliferator-activated receptor delta (PPARd) signaling pathway - cell viability counter screen (AID 743211). Note: nearly all actives have a fitted effect of over 55% in size. Note: potency is the fitted concentration of half-maximal effect. In outline: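 PPARd-bla HEK293H cells (3000/well) were pre-incubated 5 h at 37 C, then exposed to compound for 17 h at 37 C. After 2 h with LiveBLAzer substrate, CellTiter-Glo was added to the same wells; luminescence read after 30 min at room temperature.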

Test [3] can be described thus: qHTS assay to identify small molecule antagonists of the peroxisome proliferator-activated receptor delta (PPARd) signaling pathway - cell viability counter screen (AID 743213). Note: nearly all actives have a fitted effect of over 50% in size. Note: potency is the fitted concentration of half-maximal effect. Summed up:
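Agonist-stimulated (L165041, 300 nM final) HEK293H PPARd UAS-bla cells are exposed to compounds for 17 h at 37 C, and ATP-based luminescence (CellTiter-Glo) from the same wells reports cytotoxicity.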

A short description of test [4]: qHTS assay to identify small molecule agonists of the farnesoid-X-receptor (FXR) signaling pathway - cell viability counter screen (AID 743218). Note: nearly all actives have a fitted effect of over 45% in size. Note: potency is the fitted concentration of half-maximal effect. Summed up: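 Luminescence from CellTiter-Glo, read after 30 min at RT, reports viability of GeneBLAzer FXR-UAS-bla HEK 293T cells treated 16 h with compounds in the wells used for the beta-lactamase reporter.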
Test [5] addresses Bile acid receptor (Homo sapiens) (UniProt Q96RI1). The experiment in a line: qHTS assay to identify small molecule agonists of the farnesoid-X-receptor (FXR) signaling pathway (AID 743220; active = well fitted activation curve with a large enough effect in the signal ratio in the repeat runs, not every such curve was filed as active; the % refers to the signal ratio). Summed up:
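FXR-UAS-bla HEK 293T cells carrying a UAS-driven beta-lactamase reporter were plated for 5 h at 37C/5% CO2, then exposed to DMSO-dissolved Tox21 10K compounds for 16 h at 37C. A LiveBLAzer B/G FRET substrate was loaded for 2 h at room temperature before fluorescence reading.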

The nature of test [6]: qHTS assay to identify small molecule antagonists of the farnesoid-X-receptor (FXR) signaling pathway - cell viability counter screen (AID 743221; active = well fitted cell-killing curve with a large enough effect in the repeat runs, not every such curve was filed as active; note: nearly all actives have a fitted effect of over 50% in size; note: potency is the fitted concentration of half-maximal effect). Summed up: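 GeneBLAzer FXR-UAS-bla HEK 293T cells, compound plus chenodeoxycholic acid (50 uM final), 16 h at 37 C. CellTiter-Glo added to the same wells after the beta-lactamase read; luminescence read after 30 min at room temperature as viability.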

In test [7] the target is Vitamin D3 receptor (Homo sapiens) (UniProt P11473). Nature of the test: qHTS assay to identify small molecule antagonists of the vitamin D receptor (VDR) signaling pathway (AID 743223; active = well fitted inhibition curve with a large enough effect in the signal ratio in the repeat runs, not every such curve was filed as active; the % refers to the signal ratio). In outline: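 VDR-bla cells were treated with compound plus 3 nM final 1alpha,25-dihydroxyvitamin D3 for 16 h at 37C. Beta-lactamase reporter read by B/G FRET substrate fluorescence after 2 h at room temperature. qHTS format.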

Test [8] has the same target. The experiment in a line: qHTS assay to identify small molecule agonists of the vitamin D receptor (VDR) signaling pathway (AID 743222; calls by dose curve). Summed up:
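Beta-lactamase reporter readout (LiveBLAzer B/G FRET, 2 h RT) in VDR-bla cells after 16 h compound treatment at 37C, 5% CO2; cells pre-incubated 4 h before pin transfer of DMSO solutions.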

Test [9] addresses Peroxisome proliferator-activated receptor delta (Homo sapiens) (UniProt Q03181). The experiment in a line: qHTS assay to identify small molecule antagonists of the peroxisome proliferator-activated receptor delta (PPARd) signaling pathway (AID 743215; active = well fitted inhibition curve with a large enough effect in the signal ratio in the repeat runs, not every such curve was filed as active; the % refers to the signal ratio; note: potency is the fitted concentration of half-maximal effect). Summed up:
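HEK293H GeneBLAzer PPARd UAS-bla reporter cells; cpd + L165041 300 nM final, 17 h 37 C; LiveBLAzer B/G FRET substrate 2 h RT; fluorescence intensity read-out. Antagonist mode.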

Each structure is given as a SMILES string. Several values for one entry are separate records, joined by “and”; a condition that tells them apart may be missing. Equal entries are not always repeated. Inconclusive results are not listed. Activity calls are given as the source filed them. Unless noted, calls come from the whole dose curve; as a rule, active = well fitted curve in the direction sought with a large enough effect in the repeat runs; inconclusive = weak or mixed curves; inactive = no such curve, though single readings can be large; an effect the other way counts as inactive or inconclusive.

Sequence of Bile acid receptor (Homo sapiens) (Q96RI1 whole entry, looked up): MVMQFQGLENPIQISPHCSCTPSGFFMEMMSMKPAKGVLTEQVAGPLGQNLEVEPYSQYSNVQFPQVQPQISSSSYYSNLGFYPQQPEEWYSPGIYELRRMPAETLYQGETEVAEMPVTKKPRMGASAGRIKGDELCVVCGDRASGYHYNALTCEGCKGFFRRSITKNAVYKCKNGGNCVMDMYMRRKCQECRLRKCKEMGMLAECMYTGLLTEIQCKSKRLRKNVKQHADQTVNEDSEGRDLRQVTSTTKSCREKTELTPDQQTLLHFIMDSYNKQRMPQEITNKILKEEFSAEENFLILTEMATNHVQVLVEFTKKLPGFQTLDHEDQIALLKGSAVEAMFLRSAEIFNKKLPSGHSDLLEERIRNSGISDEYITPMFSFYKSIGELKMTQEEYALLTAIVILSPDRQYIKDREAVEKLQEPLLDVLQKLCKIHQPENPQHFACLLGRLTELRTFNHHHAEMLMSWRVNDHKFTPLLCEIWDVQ
Sequence of Vitamin D3 receptor (Homo sapiens) (P11473 whole entry, looked up): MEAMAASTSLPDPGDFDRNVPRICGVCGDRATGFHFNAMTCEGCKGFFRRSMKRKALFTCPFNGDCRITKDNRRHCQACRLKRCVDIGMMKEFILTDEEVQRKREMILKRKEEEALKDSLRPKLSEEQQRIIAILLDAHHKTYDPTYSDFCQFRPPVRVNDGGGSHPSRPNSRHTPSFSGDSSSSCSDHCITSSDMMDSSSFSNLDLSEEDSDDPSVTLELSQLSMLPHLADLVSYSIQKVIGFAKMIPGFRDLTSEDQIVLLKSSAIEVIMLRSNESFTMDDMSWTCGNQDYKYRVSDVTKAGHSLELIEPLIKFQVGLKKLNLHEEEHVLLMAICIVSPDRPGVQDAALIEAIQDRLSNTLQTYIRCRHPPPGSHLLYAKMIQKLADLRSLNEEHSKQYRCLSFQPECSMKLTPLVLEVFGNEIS
Sequence of Peroxisome proliferator-activated receptor delta (Homo sapiens) (Q03181 whole entry, looked up): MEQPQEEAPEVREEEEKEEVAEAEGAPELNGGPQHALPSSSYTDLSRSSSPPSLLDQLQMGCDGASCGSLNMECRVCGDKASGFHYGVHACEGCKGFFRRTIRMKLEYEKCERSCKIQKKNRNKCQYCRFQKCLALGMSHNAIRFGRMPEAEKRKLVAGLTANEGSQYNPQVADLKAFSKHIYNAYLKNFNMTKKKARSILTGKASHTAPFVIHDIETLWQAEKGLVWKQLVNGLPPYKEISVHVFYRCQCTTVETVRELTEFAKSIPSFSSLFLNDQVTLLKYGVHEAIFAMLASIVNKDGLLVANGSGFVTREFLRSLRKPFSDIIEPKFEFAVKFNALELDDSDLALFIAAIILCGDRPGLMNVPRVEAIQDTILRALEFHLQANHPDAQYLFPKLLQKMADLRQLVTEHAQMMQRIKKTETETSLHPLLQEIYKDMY

Take `CC1(C)CCC(C)(C)c2cc(C(=O)Nc3ccc(C(=O)O)cc3)ccc21`: in [1], the Potency entry is “inactive”.
As for `CCCCCCCCCCCC[N+](C)(C)CCCCCCCCCCCC`, the Potency is 17.4 µM (active) in [2], 13.8 µM (active) in test [3], 49 µM (active) in test [1] and 27.5 µM (active) in [4].
Take `CCCCC(CC)COP(=O)(O)OCC(CC)CCCC` (centres undefined): the Potency in test [2] is 55 µM (active); in test [4] it was 55 µM (active) and 43.6 µM (active). Moreover, the Potency entry in [3], in test [5], in test [6] and in [7] was “inactive” in each case.
With `CCCCCOC(=O)CCCC`, the Potency result in test [2], in test [3], in test [1], in test [4], in [5] and in test [6] was “inactive” each time. For the same compound, the Potency entry in test [8] and in test [7] was “inactive” each time.
As to `CCOc1nc2cccc(C(=O)OC(C)OC(=O)OC3CCCCC3)c2n1Cc1ccc(-c2ccccc2-c2nn[nH]n2)cc1` (centres undefined), the Potency was 17.4 µM (active) in test [2], 17.4 µM (active) in [3] and 15.5 µM (active) in test [4]. Further, in [5], the Potency result was “inactive”.
Turning to `CCc1cc(Cc2cc(CC)c(N)c(CC)c2)cc(CC)c1N`, the values for the Potency in test [2], in test [3] and in [4] were 54.9 µM (active), 54.9 µM (active) and 43.6 µM (active), respectively. The Potency entry in [5], in test [6] and in test [7] was “inactive” in each case.
As to `CC(C)(C)CC(C)(C)c1ccc(OCCOCC[N+](C)(C)Cc2ccccc2)cc1`, the Potency in test [2] is 21.9 µM (active) and 21.1 µM (active); in test [3], 17.4 µM (active); in [4] it was 48.9 µM (active); in test [6], 43.6 µM (active) and 26.6 µM (active). The Potency result in test [1] and in test [5] was “inactive” in each case.
For the compound `C[C@H]1[C@H]2CC[C@H]3[C@@H]4CC=C5C[C@@H](N(C)C)CC[C@]5(C)[C@H]4CC[C@]23CN1C`, the Potency result in test [2], in test [3], in [4], in [5], in test [6] and in [8] was “inactive” throughout. In addition, the Potency entry in test [7] was “inactive”.
As for `CCCCCCCC/C=C\CCCCCCCCOCCO`, the Potency was 17.9 µM (active) in [2], 25.4 µM (active) in test [3], 22.6 µM (active) in test [4] and 28.4 µM (active) in test [6].
Turning to `CC(=O)S[C@@H]1CC2=CC(=O)CC[C@]2(C)[C@H]2CC[C@@]3(C)[C@@H](CC[C@@]34CCC(=O)O4)[C@H]12`, the Potency result in test [2], in test [3] and in [4] was “inactive” throughout.
For `C[C@@H](NCCCc1cccc(C(F)(F)F)c1)c1cccc2ccccc12`, the Potency in [2] is 11.9 µM (active); in [3], 26.6 µM (active); in [9], 29.8 µM (active); in test [4], 29.8 µM (active). Moreover, the Potency result in [5] was “inactive”.
As for `C[C@]12CCC(=O)C=C1CC[C@@H]1[C@@H]2[C@@H](O)C[C@@]2(C)[C@H]1CC[C@]2(O)C(=O)COC(=O)CCC(=O)O`, the Potency entry in test [2], in [3], in test [1], in test [4], in test [5] and in test [6] was “inactive” throughout. Also, the Potency result in [8] and in [7] was “inactive” each time.
Regarding `CCC(C)Nc1ccc(NC(C)CC)cc1` (centres undefined), the Potency in [2] is 12.5 µM (active); in [3], 22.3 µM (active); in [4], 22.3 µM (active); in test [6], 35.3 µM (active). The Potency entry in test [5] is “inactive”.
As to `CS(=O)(=O)CCNCc1ccc(-c2ccc3ncnc(Nc4ccc(OCc5cccc(F)c5)c(Cl)c4)c3c2)o1`, the Potency was 9.44 µM (active) in [2], 21.1 µM (active) in test [3], 10.6 µM (active) in [4] and 26.6 µM (active) in test [6].
As to `C=CC(=O)OCCn1c(=O)n(CCOC(=O)C=C)c(=O)n(CCOC(=O)C=C)c1=O`, the Potency in test [2] was 19.5 µM (active); in test [3], 19.5 µM (active); in test [9] it was 13.8 µM (active); in test [4], 24.5 µM (active); in test [6], 34.7 µM (active).
As to `Cc1ccc2oc(CN(Cc3ccccc3)C(=O)Nc3c(F)cc(F)cc3F)c(-c3ccc(Cl)cc3)c2c1`, the Potency entry in test [2], in [3], in [4], in test [5], in test [6] and in test [7] was “inactive” throughout.
Consider `Cc1cc(CCN2CCN(c3nsc4ccccc34)CC2)cc2c1NC(=O)CC2(C)C`, for which the Potency in test [2] was 21.9 µM (active); in [3], 19.5 µM (active); in [9] it was 19.5 µM (active); in test [4] it was 21.9 µM (active); in [6] it was 38.9 µM (active).
With `CSc1ccc2c(c1)C(N1CCN(C)CC1)Cc1ccccc1S2` (centres undefined), the Potency in test [2] is 29.8 µM (active); in test [3], 16.8 µM (active); in test [4] it was 26.6 µM (active). In addition, in [5], the Potency entry was “inactive”.
For the compound `CCCN(CCC)C(=O)C(CCC(=O)OCCCN1CCN(CCOC(=O)Cc2c(C)n(C(=O)c3ccc(Cl)cc3)c3ccc(OC)cc23)CC1)NC(=O)c1ccccc1` (centres undefined), the Potency in test [2] is 23.7 µM (active); in test [3], 21.1 µM (active); in test [9], 26.6 µM (active); in test [4], 16.8 µM (active); in test [6] it was 26.6 µM (active). In addition, the Potency result in test [5] is “inactive”.
For the compound `Clc1ccc2cc3ccccc3cc2c1`, the Potency entry in [2], in test [3], in test [9], in [1], in test [5] and in [6] was “inactive” in each case. Also, the Potency result in test [7] was “inactive”.
On to `Cc1cc(O)c2ccccc2c1O`, for which the Potency in [2] is 10.6 µM (active); in test [3], 10.6 µM (active); in [9] it was 10.6 µM (active); in test [4], 13.3 µM (active); in [6], 23.7 µM (active).
Consider `CCN(C(=O)c1cc(C)cc(OC[C@H](C)Nc2ccncc2)c1)C(C)C`, for which the Potency entry in test [2], in test [3], in test [4], in test [5] and in [6] was “inactive” each time.
